In PubChem BioAssay (Tox21):
Values joined by “and” are separate entries in the source; they are usually repeats but may differ in a detail not shown here. Identical values can stand only once. Inconclusive results are not listed. A call without a number means that no potency is given here. Some compounds were tested as several samples or in several runs, with calls that do not always agree. Active and inactive are the calls of the source. The call rests on the fitted dose curve; in most records, active means well fitted curve in the direction sought with a large enough effect in the repeat runs; inconclusive means weak or mixed curves; inactive means no such curve, though single readings can be large; an effect the other way counts as inactive or inconclusive.

Assays:
[1] = target: Cytochrome P450 2D6 (Homo sapiens) (UniProt P10635); test: Cytochrome P450 Family 2 Subfamily D Member 6 (CYP2D6) small molecule antagonists: luciferase reporter qHTS assay (AID 1671196); further: nearly all actives have a fitted effect of over 50% in size; on activity change, negative = inhibition: series mostly up to about 120 µM
Chain of Cytochrome P450 2D6 (Homo sapiens) (P10635 whole entry, looked up): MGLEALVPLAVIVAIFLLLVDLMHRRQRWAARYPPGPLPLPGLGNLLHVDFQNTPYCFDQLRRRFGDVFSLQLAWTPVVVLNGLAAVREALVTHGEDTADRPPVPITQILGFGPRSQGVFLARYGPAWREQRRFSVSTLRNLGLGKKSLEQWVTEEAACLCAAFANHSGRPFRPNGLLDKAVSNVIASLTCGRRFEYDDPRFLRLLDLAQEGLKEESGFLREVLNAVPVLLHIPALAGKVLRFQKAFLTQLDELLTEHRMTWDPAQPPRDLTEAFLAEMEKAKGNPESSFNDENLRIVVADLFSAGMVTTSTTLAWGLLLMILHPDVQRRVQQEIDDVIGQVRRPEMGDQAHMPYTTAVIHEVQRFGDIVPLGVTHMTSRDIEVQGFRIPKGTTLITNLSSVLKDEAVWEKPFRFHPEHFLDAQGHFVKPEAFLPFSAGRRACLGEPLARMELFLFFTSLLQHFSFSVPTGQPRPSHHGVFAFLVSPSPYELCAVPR
Summary of the method: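 Quantitative HTS of Tox21 chemicals against CYP2D6 using a luminescent proluciferin substrate. After NADPH addition, 1 h room-temperature reaction; luminescence recorded 20 min post detection reagent.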

[2] = target: Cytochrome P450 2C19 (Homo sapiens) (UniProt P33261); test: Cytochrome P450 Family 2 Subfamily C Member 19 (CYP2C19) small molecule antagonists: luciferase reporter qHTS assay (AID 1671197); further: nearly all actives have a fitted effect of over 65% in size; on activity change, negative = inhibition: series mostly up to about 120 µM
Chain of Cytochrome P450 2C19 (Homo sapiens) (P33261 whole entry, looked up): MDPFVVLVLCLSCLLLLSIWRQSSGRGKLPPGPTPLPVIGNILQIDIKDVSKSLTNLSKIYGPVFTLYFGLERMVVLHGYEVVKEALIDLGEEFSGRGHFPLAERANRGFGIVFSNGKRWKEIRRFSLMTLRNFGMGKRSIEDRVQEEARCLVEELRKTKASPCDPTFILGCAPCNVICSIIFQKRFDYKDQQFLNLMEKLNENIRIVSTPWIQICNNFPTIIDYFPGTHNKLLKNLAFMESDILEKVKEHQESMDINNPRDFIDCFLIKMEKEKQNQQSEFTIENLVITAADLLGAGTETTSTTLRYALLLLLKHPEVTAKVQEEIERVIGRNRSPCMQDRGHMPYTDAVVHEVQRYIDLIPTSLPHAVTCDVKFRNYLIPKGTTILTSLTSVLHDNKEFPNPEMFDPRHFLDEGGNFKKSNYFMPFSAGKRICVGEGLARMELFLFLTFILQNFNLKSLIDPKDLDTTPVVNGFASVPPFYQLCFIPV
Summary of the method: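 Luminescent readout of CYP2C19 activity: luciferin product detected 20 min after adding detection reagent. Before that, compound and enzyme-substrate mix preincubated 10 min at room temperature; NADPH-regenerating system started a 1 h, 37C reaction. Ketoconazole as positive control.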

[3] = target: Cytochrome P450 2C9 (Homo sapiens) (UniProt P11712); test: Cytochrome P450 Family 2 Subfamily C Member 9 (CYP2C9) small molecule antagonists: luciferase reporter qHTS assay (AID 1671198); further: nearly all actives have a fitted effect of over 50% in size; on activity change, negative = inhibition: series mostly up to about 120 µM
Chain of Cytochrome P450 2C9 (Homo sapiens) (P11712 whole entry, looked up): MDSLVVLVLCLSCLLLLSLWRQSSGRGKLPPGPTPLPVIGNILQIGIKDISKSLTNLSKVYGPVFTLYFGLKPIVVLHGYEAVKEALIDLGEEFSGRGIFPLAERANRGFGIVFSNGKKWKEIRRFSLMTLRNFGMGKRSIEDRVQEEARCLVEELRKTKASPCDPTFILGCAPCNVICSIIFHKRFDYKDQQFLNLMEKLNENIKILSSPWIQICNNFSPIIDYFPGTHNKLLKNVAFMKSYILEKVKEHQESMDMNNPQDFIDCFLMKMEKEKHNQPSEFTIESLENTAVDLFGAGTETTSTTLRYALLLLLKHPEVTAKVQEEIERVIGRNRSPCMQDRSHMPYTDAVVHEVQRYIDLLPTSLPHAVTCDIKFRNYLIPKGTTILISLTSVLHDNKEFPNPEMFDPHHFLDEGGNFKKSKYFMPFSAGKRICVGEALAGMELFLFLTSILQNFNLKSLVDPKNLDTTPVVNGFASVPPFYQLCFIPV
Summary of the method: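 Enzyme-substrate mix preincubated with compound 10 min at room temperature; reaction started with NADPH regeneration solution, 1 h 37C. Luminescent luciferin product read after 20 min detection reagent.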

[4] = target: Cytochrome P450 1A2 (Homo sapiens) (UniProt P05177); test: Cytochrome P450 Family 1 Subfamily A Member 2 (CYP1A2) small molecule antagonists: luciferase reporter qHTS assay (AID 1671199); further: nearly all actives have a fitted effect of over 50% in size; on activity change, negative = inhibition: series mostly up to about 120 µM
Chain of Cytochrome P450 1A2 (Homo sapiens) (P05177 whole entry, looked up): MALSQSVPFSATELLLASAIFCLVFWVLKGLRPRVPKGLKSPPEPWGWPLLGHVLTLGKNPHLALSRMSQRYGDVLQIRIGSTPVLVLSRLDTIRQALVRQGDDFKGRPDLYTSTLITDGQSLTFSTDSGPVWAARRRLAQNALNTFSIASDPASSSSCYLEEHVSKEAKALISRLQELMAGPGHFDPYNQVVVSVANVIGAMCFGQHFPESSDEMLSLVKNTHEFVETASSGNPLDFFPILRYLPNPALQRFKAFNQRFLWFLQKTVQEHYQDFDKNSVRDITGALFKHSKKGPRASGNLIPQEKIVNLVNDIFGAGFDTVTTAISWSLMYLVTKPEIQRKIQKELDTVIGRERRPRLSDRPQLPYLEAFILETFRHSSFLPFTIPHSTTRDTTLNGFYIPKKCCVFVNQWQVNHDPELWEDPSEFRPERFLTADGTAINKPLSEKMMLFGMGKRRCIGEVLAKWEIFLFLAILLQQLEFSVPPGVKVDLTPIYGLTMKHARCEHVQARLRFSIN
Summary of the method: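 Quantitative high-throughput format using the P450-Glo CYP1A2 system. Reaction initiated by NADPH regeneration solution, 1 h at room temperature, then stopped with detection reagent; luminescence measured 20 min later.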

[5] = target: Voltage-gated inwardly rectifying potassium channel KCNH2 (Homo sapiens) (UniProt Q12809); test: Human Ether-a-go-go-Related Gene (hERG) channel small molecule antagonists: fluorescence cell-based qHTS assay (AID 1671200); further: nearly all actives have a fitted effect of over 50% in size;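 on activity change, negative = inhibition: hERG-expressing U2OS cells given a thallium stimulus after FluxOR II dye loading; series mostly up to about 77 µM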
Chain of Voltage-gated inwardly rectifying potassium channel KCNH2 (Homo sapiens) (Q12809 whole entry, looked up): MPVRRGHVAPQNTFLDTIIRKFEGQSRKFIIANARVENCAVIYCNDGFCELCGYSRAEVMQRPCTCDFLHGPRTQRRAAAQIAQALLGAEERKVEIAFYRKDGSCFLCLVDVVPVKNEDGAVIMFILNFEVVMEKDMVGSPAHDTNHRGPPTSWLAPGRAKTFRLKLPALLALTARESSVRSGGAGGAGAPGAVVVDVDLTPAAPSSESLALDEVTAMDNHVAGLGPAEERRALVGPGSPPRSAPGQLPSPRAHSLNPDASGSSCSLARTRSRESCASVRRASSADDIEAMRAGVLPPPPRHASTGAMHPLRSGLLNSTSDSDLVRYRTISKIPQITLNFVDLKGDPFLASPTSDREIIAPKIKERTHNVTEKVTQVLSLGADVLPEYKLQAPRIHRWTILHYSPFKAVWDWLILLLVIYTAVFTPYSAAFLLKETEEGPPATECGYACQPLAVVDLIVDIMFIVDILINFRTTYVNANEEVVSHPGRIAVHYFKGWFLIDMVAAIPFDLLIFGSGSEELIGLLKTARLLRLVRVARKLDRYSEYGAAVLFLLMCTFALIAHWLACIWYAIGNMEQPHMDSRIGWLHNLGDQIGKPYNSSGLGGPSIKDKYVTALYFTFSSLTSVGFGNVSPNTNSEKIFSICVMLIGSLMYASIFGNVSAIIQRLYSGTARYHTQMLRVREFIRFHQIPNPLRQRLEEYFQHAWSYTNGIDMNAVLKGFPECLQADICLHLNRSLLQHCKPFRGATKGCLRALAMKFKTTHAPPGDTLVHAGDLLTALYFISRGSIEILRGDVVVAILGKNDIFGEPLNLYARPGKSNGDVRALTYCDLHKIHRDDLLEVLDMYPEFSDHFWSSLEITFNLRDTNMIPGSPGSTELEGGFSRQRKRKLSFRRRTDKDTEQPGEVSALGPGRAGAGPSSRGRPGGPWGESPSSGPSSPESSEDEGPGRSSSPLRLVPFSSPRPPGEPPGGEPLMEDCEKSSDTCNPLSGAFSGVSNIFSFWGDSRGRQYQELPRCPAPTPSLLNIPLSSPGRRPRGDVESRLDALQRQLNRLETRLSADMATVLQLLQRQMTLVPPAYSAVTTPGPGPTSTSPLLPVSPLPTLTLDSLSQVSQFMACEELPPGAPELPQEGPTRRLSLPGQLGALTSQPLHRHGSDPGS
Summary of the method: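 hERG-U2OS cells plated overnight at 37 C, loaded with FluxOR II dye 1 h at RT in dark; after 10 min, thallium stimulus added. Fluorescence (480/540 nm) read kinetically for 2 min at 1 s intervals.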

[6] = target: Cytochrome P450 3A4 (Homo sapiens) (UniProt P08684); test: Cytochrome P450 Family 3 Subfamily A Member 4 (CYP3A4) small molecule antagonists: luciferase reporter qHTS assay (AID 1671201); further: nearly all actives have a fitted effect of over 50% in size; on activity change, negative = inhibition: series mostly up to about 120 µM
Chain of Cytochrome P450 3A4 (Homo sapiens) (P08684 whole entry, looked up): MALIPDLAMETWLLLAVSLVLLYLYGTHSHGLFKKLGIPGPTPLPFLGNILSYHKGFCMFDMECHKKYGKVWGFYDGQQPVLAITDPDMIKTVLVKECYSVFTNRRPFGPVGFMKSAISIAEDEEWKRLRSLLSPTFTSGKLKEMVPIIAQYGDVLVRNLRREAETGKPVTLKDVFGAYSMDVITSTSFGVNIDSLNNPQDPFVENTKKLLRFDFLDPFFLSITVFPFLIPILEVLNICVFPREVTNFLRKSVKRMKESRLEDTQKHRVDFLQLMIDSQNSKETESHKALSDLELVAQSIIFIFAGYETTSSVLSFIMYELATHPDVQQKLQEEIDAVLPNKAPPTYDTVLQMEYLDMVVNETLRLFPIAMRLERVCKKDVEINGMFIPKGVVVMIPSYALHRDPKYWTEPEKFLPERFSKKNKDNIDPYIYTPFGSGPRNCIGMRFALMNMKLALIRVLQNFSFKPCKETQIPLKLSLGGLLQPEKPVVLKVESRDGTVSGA
Summary of the method: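 P450-Glo CYP3A4 luminescent assay: compounds preincubated 10 min at room temperature with enzyme and proluciferin substrate, NADPH regeneration added, 1 h room-temperature reaction, stopped with luciferin detection reagent; luminescence read after 20 min. Ketoconazole positive control.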
Potency means the concentration at half of the fitted maximal effect.

Compound	Potency [1]	Potency [2]	Potency [3]	Potency [4]	Potency [5]	Potency [6]	activity change, negative = inhibition [1]	activity change, negative = inhibition [2]	activity change, negative = inhibition [3]	activity change, negative = inhibition [4]
CCCCCCOC(C)=O	inactive	inactive	inactive	inactive	inactive	inactive				
COC(=O)c1ccc(C(=O)OC)cc1	inactive	18.1 µM (active) and inactive	40.5 µM (active) and inactive	25.5 µM (active) and 10 µM (active)	inactive	inactive				
C=CC(=O)OCCCCCCCC(C)C	inactive	inactive	inactive	inactive	inactive	inactive				
C=C1C2CCC(C2)C1(C)C (stereo not drawn)	inactive	inactive	inactive	inactive and 39.9 µM (active)	inactive	inactive				
COCC(C)O (stereo not drawn)	inactive	inactive	inactive	inactive	inactive	inactive				
CC#C[C@]1(O)CC[C@H]2[C@@H]3CCC4=CC(=O)CCC4=C3[C@@H](c3ccc(N(C)C)cc3)C[C@@]21C	63.3 µM (active) and 38.9 µM (active)	20 µM (active)	2.24 µM (active) and 2.75 µM (active)	inactive						
CCCCCCCCCC(=O)O	inactive	inactive	74.8 µM (active)	inactive	inactive	inactive				
OC[C@@H](O)[C@@H](O)[C@H](O)[C@@H](O)CO	inactive	inactive	inactive	inactive	inactive	inactive				
C=C(C#N)C(=O)OCC	44.7 µM (active)	inactive and 56.4 µM (active)	inactive and 63.3 µM (active)	inactive	inactive	inactive				
NCCNCCNCCNCCN	63 µM (active)	63 µM (active)			inactive	inactive	-26.4% [at 10.5 µM] (inactive)	36.2% [at 10.5 µM] (inactive)	8.07% [at 10.5 µM] (inactive)	8.65% [at 10.5 µM] (inactive)
c1ccc2ccccc2c1	inactive	inactive	inactive	70.7 µM (active) and inactive	inactive	inactive				
CN(C)c1ccc(C(=N)c2ccc(N(C)C)cc2)cc1	125 nM (active) and 76.7 nM (active)	5.57 µM (active) and 15.3 µM (active)	inactive	17.6 µM (active) and 21.6 µM (active)	48.4 µM (active)	39.4 µM (active)				
CC1(C)O[C@@H]2C[C@H]3[C@@H]4C[C@H](F)C5=CC(=O)CC[C@]5(C)[C@H]4[C@@H](O)C[C@]3(C)[C@]2(C(=O)CO)O1	inactive	inactive	inactive	inactive	inactive					
CCCCCCCCCCCCOCC1CO1 (stereo not drawn)	inactive	60.4 µM (active)	inactive	63.4 µM (active)	inactive	inactive				
CCOC(=O)[C@H](CCc1ccccc1)N[C@@H](C)C(=O)N1Cc2ccccc2C[C@H]1C(=O)O	inactive	35.8 µM (active) and inactive	8.02 µM (active) and 12.3 µM (active)	inactive	inactive					
CCCCCCCCC	inactive	inactive	inactive	inactive	inactive	inactive				
O=C(O)c1ccc([N+](=O)[O-])cc1	inactive	inactive	inactive	inactive	inactive	inactive				
Nc1cc(-c2ccncc2)c[nH]c1=O	31.7 µM (active) and 17.4 µM (active)	8.94 µM (active) and 3.89 µM (active)	14.2 µM (active) and 12.3 µM (active)	35.6 µM (active)	inactive					
O=C(Cl)c1c(Cl)c(Cl)c(C(=O)Cl)c(Cl)c1Cl	89.4 µM (active)	inactive	inactive	inactive	inactive	inactive				
CN(C)c1cccc(O)c1	40.5 µM (active)	2.56 µM (active) and 3.56 µM (active)	16.1 µM (active) and 12.6 µM (active)	32.2 µM (active) and 31.7 µM (active)						
c1ccc2[nH]cnc2c1	inactive	inactive	inactive	inactive	inactive	inactive				
O=[N+]([O-])c1cccc(Cl)c1	inactive	inactive	inactive	inactive	inactive	inactive				

Compound	Potency [1]	Potency [2]	Potency [3]	Potency [4]	Potency [5]	Potency [6]	activity change, negative = inhibition [1]	activity change, negative = inhibition [2]	activity change, negative = inhibition [3]	activity change, negative = inhibition [4]
CCCCC(CC)COC(=O)/C=C\C(=O)OCC(CC)CCCC (stereo not drawn)	inactive	39.9 µM (active) and 71 µM (active)	39.9 µM (active)	35.6 µM (active)	inactive	5.64 µM (active)				
OC1CCCC1	inactive	inactive	inactive	inactive	inactive	inactive				
OC[C@@H](O)[C@H](O)[C@H](O)[C@@H](O)CO	inactive	inactive	inactive	inactive	inactive	inactive				
O=c1c(-c2ccc(O)cc2)coc2cc(O)ccc12	inactive	49.8 µM (active)	280 nM (active) and 159 nM (active)	31.4 µM (active) and 39.9 µM (active)						
OCCOCCOCCOCCO	inactive	40.8 µM (active) and inactive	inactive	39.9 µM (active)	inactive	inactive				
CC(C)(C)C(=O)C1C(=O)c2ccccc2C1=O	inactive	35.3 µM (active) and inactive	22.2 µM (active) and 25.2 µM (active)	31.4 µM (active)	inactive	28 µM (active)				
CCC(=O)O	inactive	inactive	inactive	inactive	inactive	inactive				
CS(=O)(=O)c1ccc([C@@H](O)[C@@H](CO)NC(=O)C(Cl)Cl)cc1	64.1 µM (active) and inactive	28.6 µM (active) and 17.4 µM (active)	inactive	inactive	inactive	inactive				
Cc1cc(O)cc(C)c1Cl	inactive	inactive	inactive	25.2 µM (active) and 15.5 µM (active)	inactive	inactive				
C=C(C)C(=O)OCCCCCC	inactive	inactive	inactive	inactive	inactive	inactive				
Oc1ccc2ccccc2c1N=Nc1ccccc1	35.6 µM (active) and inactive	31.7 µM (active)	11.2 µM (active) and 14.2 µM (active)	356 nM (active) and 2.52 µM (active)	inactive	6.33 µM (active) and 20 µM (active)				
CCOC(=O)/C=C\C(=O)OCC	inactive	72.3 µM (active) and inactive	inactive	inactive	inactive	inactive				
Cc1ccc(C)c(C)c1	inactive	inactive	inactive	inactive and 29.6 µM (active)	inactive	inactive				
CCCCNC(N)=O	inactive	inactive	inactive	inactive	inactive	inactive				
CC(=O)Nc1ccc(C(=O)O)cc1	inactive	inactive	inactive	inactive	inactive	inactive				
CCCCC(CC)COC(C)=O (stereo not drawn)	inactive	inactive	inactive	inactive	inactive	inactive				
CC1=CC[C@H]2C[C@@H]1C2(C)C	inactive	inactive	inactive	inactive	inactive	inactive				
CCc1ccccc1O	35.4 µM (active) and inactive	17.7 µM (active) and inactive	35.4 µM (active)	31.6 µM (active)		31.6 µM (active) and inactive				
CCCCC(CC)COC(=O)CCCCCCCC(=O)OCC(CC)CCCC (stereo not drawn)	71 µM (active) and inactive	7.96 µM (active) and inactive	31.7 µM (active) and inactive	35.6 µM (active) and inactive		5.64 µM (active) and inactive				
C[C@@H]1O[C@@H](OC[C@H]2O[C@@H](Oc3c(-c4ccc(O)c(O)c4)oc4cc(O)cc(O)c4c3=O)[C@H](O)[C@@H](O)[C@@H]2O)[C@H](O)[C@H](O)[C@H]1O	inactive	inactive	inactive	inactive	inactive	inactive				
CCCCC/C=C\C/C=C\CCCCCCCC(=O)OC	35.6 µM (active)	55.8 µM (active) and 11.2 µM (active)	35.2 µM (active) and 7.96 µM (active)	35.6 µM (active)		inactive and 7.1 µM (active)				
